# Assay outcomes as filed in PubChem BioAssay.
# SSB-PriA inh: inhibitors of Klebsiella pneumoniae PriA binding to SSB C-terminal tail | inhibition, % at 33 µM | AlphaScreen SSBct-PriA binding, biotinylated peptide | hit rate 0.6% among 430,000 | AID 1272365; in the data active means inhibition mostly above about 37%, no sharp cut-off; inactive means mostly below about 20%;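 further: plate controls were negative control peptide for no effect and reference peptide for full effect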
# Mtb hypoxia rep: Mtb hypoxia fluorescent reporter inhibition. M. tuberculosis hypoxia-regulated fluorescent reporter, fluorescence. fluorescence inhibition, % (concentration not given with the values). hit rate 0.1% among 300,000; in the data active means fluorescence inhibition mostly above about 23%, no sharp cut-off; inactive means mostly below about 17%
# ugtP null kill: compounds lethal to S. aureus RN4220 ugtP deletion mutant; hit rate 0.54% among 330,000; OD600 growth, 16 h; AID 1259309; growth inhibition, % (concentration not given with the values); in the data active means growth inhibition above about 68%;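 further: plate controls were untreated wells for no effect and antibiotic for full effect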
# VHR inh abs: DUSP3 (human) phosphatase inhibition. P51452. recombinant VHR phosphatase, pNPP absorbance. inhibition, % at 13.3 µM. hit rate 0.52% among 290,000. AID 1654; in the data active means inhibition above about 50%
# Target sequence (P51452 whole entry, looked up): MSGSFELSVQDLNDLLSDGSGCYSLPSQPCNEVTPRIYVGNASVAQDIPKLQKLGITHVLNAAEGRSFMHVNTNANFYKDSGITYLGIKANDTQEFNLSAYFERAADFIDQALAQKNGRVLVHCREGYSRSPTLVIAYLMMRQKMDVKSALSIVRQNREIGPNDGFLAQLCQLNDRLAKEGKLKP
# PfHsp40 yeast: rescue of PfHsp40-mediated yeast toxicity; S. cerevisiae expressing PfHsp40, growth rescue, ATP luminescence; growth rescue, % at 12.5 µM; hit rate 0.68% among 340,000; AID 504582; in the data active means growth rescue above about 28%, passing the limit was not always enough;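 further: yeast W303a lacking pdr1 and pdr3 grown in galactose medium; growth measured after three days at 30 °C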
# RN4220 kill: kills Staphylococcus aureus RN4220 | S. aureus RN4220 growth, OD600, 16 h | inhibition, % (no concentration beside the values) | hit rate 0.33% among 330,000 | AID 1259311; in the data active means inhibition above about 85%;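 further: plate controls were untreated cells for no effect and reference antibiotic for full effect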
# An asterisk follows results filed as active; ? = inconclusive; . = no result given. A selection: hits, their analogues and other compounds. The true share with any hit is near 1.8%.
SMILES,SSB-PriA inh,Mtb hypoxia rep,ugtP null kill,VHR inh abs,PfHsp40 yeast,RN4220 kill
Cc1cc2n(n1)C(c1cn(-c3ccccc3)nc1C)Nc1ccccc1-2 (stereo unspecified),11.8,-5.4,-12.7,1.9,-0.5,-7.5
N#Cc1nc(-c2ccc(F)cc2)oc1N1CCCCCC1,112.2*,.,.,.,.,.
COc1ccc(NC(=O)CN2CCN(CC(=O)Nc3ccccc3Cl)CC2)cc1Cl,-14.1,.,11.3,50.8*,0.9,1.6
O=C(c1cccs1)N1CCC(Cc2n[nH]c(=O)n2-c2ccccc2F)CC1,-6.0,.,.,.,.,.
CCCCOc1ccc(C(=O)OC2CC(C)N(C)CC2C)cc1 (stereo unspecified),-4.0,14.9,97.7*,6.1,-1.3,4.6
C=CC[n+]1c(/C=C2\C=Cc3cc(C)ccc3N2CC)ccc2ccccc21,.,.,100.0*,19.7,277.1*,100.1*
Cc1cc(C(=O)Nc2nnc(-c3cc(C)nn3C)o2)on1,49.0*,.,.,.,.,.
N#Cc1nc(-c2ccco2)oc1N1CCN(c2ccccc2)CC1,38.4*,14.5,-11.0,5.0,1.0,-9.4
c1ccc(-c2nn(-c3ccccc3)[n+](-c3ccccc3)n2)cc1,-0.6,.,.,.,2.2,.
Cc1ccc(S(=O)(=O)N(CC(=O)NCc2cccs2)c2ccccc2)cc1,-13.5,-6.9,-8.3,.,42.3*,-5.4
N#Cc1c(Cl)nsc1NC(=O)c1ccccc1,-4.2,.,81.4,18.8,216.6*,77.6
O=C(c1c(F)c(F)c(F)c(F)c1F)N1CCN(c2cccc(C(F)(F)F)c2)CC1,-8.3,7.6,-10.5,-11.2,-1.2,6.7
O=C(Nc1ccc(S(=O)(=O)N2CCCCC2c2cccnc2)cc1)c1ccc(Br)o1 (stereo unspecified),9.0,.,.,.,.,.
O=C(Cn1cccn1)Nc1ccccc1-c1csc(-c2ccccc2F)n1,-7.0,.,.,.,.,.
C[C@H](NC(=O)C1(c2ccc(F)cc2)CC1)c1ccccc1,-7.0,.,.,.,.,.
O=C(Nc1nc(-c2ccccn2)cs1)c1ccc(N2CCOCC2)nc1,94.8*,.,.,.,.,.
O=C1CC(N2CCN(c3nc4ccccc4s3)CC2)C(=O)N1Cc1cccs1 (stereo unspecified),6.0,.,2.2,22.7,99.2*,-4.4
Cc1cc(NC(=O)CCc2ccccc2)n(-c2nc3c(cnn3-c3cccc(C)c3C)c(=O)[nH]2)n1,18.0,.,.,.,.,.
O=c1c2ccccc2c(-c2ccc(O)cc2)nn1-c1cccc(C(F)(F)F)c1,-11.4,8.6,-8.7,31.5,239.9*,-3.9
Cc1ccc(S(=O)(=O)Nc2ccccc2C(=O)Nc2nc(-c3ccc(F)cc3)cs2)cc1,-8.4,-3.6,89.0*,1.7,?,88.9*
O=C(NCc1ccco1)c1ccc(CNS(=O)(=O)c2cccc(C(F)(F)F)c2)cc1,-12.0,.,.,.,.,.
Cc1ccc(OCc2nc(C#N)c(N3CCOCC3)o2)cc1,82.0*,.,.,.,.,.
COC(=O)CN(C)C(=O)c1ccc(OC)c(OC2CCN(C(C)C)CC2)c1,-16.1,9.2,4.0,57.0*,-0.4,3.4
Cc1nc(CCl)cs1,20.0,.,.,.,.,.
COC(=O)CSc1nnc(CNC(=O)c2ccco2)n1C,-11.0,.,.,.,.,.
SMILES,SSB-PriA inh,Mtb hypoxia rep,ugtP null kill,VHR inh abs,PfHsp40 yeast,RN4220 kill
COC(=O)c1ccccc1NC(=O)C(C)Oc1ccccc1 (stereo unspecified),-12.9,7.9,-6.2,13.3,1.9,6.1
COc1ccc2sc(-c3ccccc3OC)c(-c3ccc(O)cc3)c2c1,9.8,.,.,.,21.9,.
CCOc1ccc(-c2nc(C#N)c(N3CCCCC3)o2)cc1,93.6*,.,.,.,.,.
COc1ccc([N+](=O)[O-])c(S(=O)(=O)c2ccc(Cl)cc2)n1,-9.0,3.2,100.4*,-2.7,50.3*,100.0*
Cc1ccc(S(=O)(=O)N=C2C=C(Nc3ccc(O)cc3)C(=O)c3ccccc32)cc1,64.5*,.,.,.,.,.
O=C(CN1CCC(n2nnc3cc(F)ccc32)CC1)NCCc1ccccc1,-4.3,.,-1.8,52.9*,-0.2,-1.8
O=C1c2ccccc2NC(c2ccc([N+](=O)[O-])cc2)N1O (stereo unspecified),-4.5,2.2,2.5,5.9,36.9*,7.9
CC(C)CCNc1nc(-c2ccco2)c2c(c1C#N)CCCC2,12.1,.,72.4,59.0*,0.3,-6.7
CCC(Sc1ccc2nnc(-c3ccccn3)n2n1)C(=O)O (stereo unspecified),103.0*,.,.,.,.,.
